Our source for the z-score and composite z-score values is PubChem BioAssay.

The structures appear in SMILES notation. Active and inactive are the calls of the source. Unless noted, the rule behind the calls is not given here.

The nature of assay [1]: HepG2 liver cancer cell viability effects, profiling panel, resazurin fluorescence, 24 h, PK04 Diversity Set (AID 1172). As to conditions: higher = more signal. (Resazurin is reduced to fluorescent resorufin, in cell work by metabolically active cells.)
A short description of assay [2]: basal S. cerevisiae growth modulation, no modifier, primary screen, OD600, strain BY4716, 24 h, basal condition (AID 1173). The settings on record: OD600, 24 h, higher = more signal, called active from +8 up or from −8 down.
Assay [3] can be described thus: MM1S myeloma cell viability, profiling panel, resazurin fluorescence, basal, 24 h, PK04 Diversity Set (AID 1174).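 Note: MM1S multiple myeloma cell line.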 The settings on record: higher = more signal, called active from +8 up or from −8 down.
Assay [4] concerns the target Dihydroorotate dehydrogenase (quinone), mitochondrial (Plasmodium falciparum (isolate 3D7)) (UniProt Q08210). The assay is described as follows: PfDHODH enzyme inhibitors, primary screen, biochemical, C-terminal His tag, absorbance 600 nm (AID 1175).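 Note: recombinant parasite enzyme with a five histidine tag at its C terminus.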 The settings on record: DCIP absorbance 600 nm, higher = more signal, called active from +8 up or from −8 down.
A short description of assay [5]: P. aeruginosa biofilm formation inhibitors, primary screen, strain PAO1, LB-PBS medium, absorbance 600 nm (AID 1176). As to conditions: P. aeruginosa PAO1 growth/biofilm, A600, 12 h; higher = more signal.
Assay [6] in a line: S. cerevisiae RM11-1a growth modifiers, primary screen, strain RM11-1a, OD600, basal, 24 h (AID 1177).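 Note: cultures grown under basal conditions with no added stressor.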 As to conditions: OD600, 24 h, higher = more signal, called active from +8 up or from −8 down.
A short description of assay [7]: E. coli acrAB mutant growth effects, primary screen, E. coli filamentation inducers, strain DRC39, OD650, 24 h (AID 1178).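 Note: growth measured as culture turbidity by optical density at 650 nm.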 As to conditions: higher = more signal, called active from +8 up or from −8 down.
Assay [8] is described as follows: E. coli acrAB mutant growth effects, primary screen, E. coli filamentation inducers, strain DRC39, OD650, 48 h (AID 1179).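 Note: screen aims at cell division blockers that make cells filament.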 As to conditions: E. coli DRC39 delta-acrAB growth, higher = more signal, called active from +8 up or from −8 down.
Assay [9] is described as follows: RPMI8226 myeloma cell viability, profiling panel, resazurin fluorescence, basal, 24 h, PK04 Diversity Set (AID 1180).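 Note: RPMI8826 multiple myeloma cell line at 5000 cells per well.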 The settings on record: higher = more signal.
For assay [10], the target named is E3 ubiquitin-protein ligase XIAP (Homo sapiens) (UniProt P98170). The assay is described as follows: XIAP binders, primary screen, biophysical, small-molecule microarray, fluorescence 635 nm (AID 1181).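 Note: score merges 667 nm emission and signal to noise over triplicate slides.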 The settings on record: small-molecule microarray binding, higher = more signal.
Sequence of E3 ubiquitin-protein ligase XIAP (Homo sapiens) (P98170 whole entry, looked up): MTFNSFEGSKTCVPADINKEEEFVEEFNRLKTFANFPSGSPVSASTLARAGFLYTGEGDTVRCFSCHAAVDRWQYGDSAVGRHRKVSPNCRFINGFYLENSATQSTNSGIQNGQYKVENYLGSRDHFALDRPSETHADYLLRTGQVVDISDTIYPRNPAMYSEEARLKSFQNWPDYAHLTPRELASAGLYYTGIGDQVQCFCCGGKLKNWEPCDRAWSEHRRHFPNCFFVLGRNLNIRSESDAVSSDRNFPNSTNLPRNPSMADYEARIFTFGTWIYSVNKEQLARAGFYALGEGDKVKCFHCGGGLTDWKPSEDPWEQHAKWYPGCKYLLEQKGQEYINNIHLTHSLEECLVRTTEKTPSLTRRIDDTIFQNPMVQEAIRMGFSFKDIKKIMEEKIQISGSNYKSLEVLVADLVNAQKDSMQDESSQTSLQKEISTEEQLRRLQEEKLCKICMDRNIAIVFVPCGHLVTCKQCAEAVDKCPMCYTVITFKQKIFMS
For assay [11], the system named is XIP peptide (Xip251-270) binding. The assay is described as follows: small-molecule binders of XIP peptide, primary screen, biochemical, small-molecule microarray, fluorescence 635/667 nm, 0.1 µg/mL protein (AID 1182). The settings on record: fluorescent protein binding, 635 nm, higher = more signal, called active from +8 up or from −8 down.
For assay [12], the system named is XIP peptide (Xip251-270). The assay is described as follows: small-molecule binders of XIP peptide, primary screen, biochemical, small-molecule microarray, fluorescence 635/667 nm, 0.5 µg/mL protein (AID 1183). As to conditions: small-molecule microarray binding, fluorescence 635 nm; higher = more signal.
Assay [13] can be described thus: Plasmodium falciparum growth inhibition, primary screen, strain 3D7, DAPI fluorescence, 100 nL (AID 1184).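 Note: parasites grown inside human red blood cells in medium with human serum.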 The settings on record: P. falciparum 3D7 growth, 3 d, higher = more signal.
Assay [14] has as its target Homeobox protein Hox-A13 (Mus musculus) (UniProt Q62424). Kind of assay: inhibitors of HoxA13-DNA binding, primary screen, biochemical, fluorescence polarization, labeled oligonucleotide (AID 1185). As to conditions: 15 min, higher = more signal, called active from +8 up or from −8 down.
Assay [15] is described as follows: inhibitors of hydroxyurea-induced Chk1 phosphorylation, primary screen, imaging, HeLa, phospho-Chk1 antibody, percent positive cells (AID 1186). As to conditions: hydroxyurea-induced phospho-Chk1 immunofluorescence imaging, higher = more signal.
A short description of assay [16]: inhibitors of hydroxyurea-induced Chk1 phosphorylation, primary screen, imaging, HeLa, phospho-Chk1 nuclear intensity (AID 1187). The settings on record: hydroxyurea-induced phospho-Chk1 immunofluorescence imaging, higher = more signal.

Sequence of Homeobox protein Hox-A13 (Mus musculus) (Q62424 whole entry, looked up): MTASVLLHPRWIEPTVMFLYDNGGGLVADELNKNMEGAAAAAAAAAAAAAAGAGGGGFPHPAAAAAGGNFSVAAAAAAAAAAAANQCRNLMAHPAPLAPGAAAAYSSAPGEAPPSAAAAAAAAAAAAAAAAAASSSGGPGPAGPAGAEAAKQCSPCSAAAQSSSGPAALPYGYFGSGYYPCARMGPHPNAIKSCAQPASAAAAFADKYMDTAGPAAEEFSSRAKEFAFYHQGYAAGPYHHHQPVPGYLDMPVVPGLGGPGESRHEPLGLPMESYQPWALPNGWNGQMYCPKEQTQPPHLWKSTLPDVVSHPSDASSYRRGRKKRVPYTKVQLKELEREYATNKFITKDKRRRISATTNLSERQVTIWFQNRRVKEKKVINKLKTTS
Sequence of Dihydroorotate dehydrogenase (quinone), mitochondrial (Plasmodium falciparum (isolate 3D7)) (Q08210 whole entry, looked up): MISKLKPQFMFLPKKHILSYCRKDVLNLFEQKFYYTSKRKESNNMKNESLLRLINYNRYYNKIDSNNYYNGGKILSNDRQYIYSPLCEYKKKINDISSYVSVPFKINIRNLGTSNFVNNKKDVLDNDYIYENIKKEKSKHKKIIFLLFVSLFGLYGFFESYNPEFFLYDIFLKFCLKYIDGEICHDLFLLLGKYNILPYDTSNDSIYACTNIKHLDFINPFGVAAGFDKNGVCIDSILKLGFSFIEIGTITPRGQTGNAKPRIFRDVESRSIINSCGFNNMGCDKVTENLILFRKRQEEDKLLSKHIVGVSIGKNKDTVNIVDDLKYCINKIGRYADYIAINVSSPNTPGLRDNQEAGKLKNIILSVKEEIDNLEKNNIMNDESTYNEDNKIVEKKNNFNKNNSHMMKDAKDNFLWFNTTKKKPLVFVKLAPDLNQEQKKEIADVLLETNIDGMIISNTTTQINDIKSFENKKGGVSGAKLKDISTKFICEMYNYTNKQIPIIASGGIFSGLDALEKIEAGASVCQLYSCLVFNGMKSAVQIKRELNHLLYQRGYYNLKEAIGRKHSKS

With `CCCC[C@@H](O)C1=C(COc2ccccc2)C[C@H]2C(=O)N(Cc3ccccc3)C(=O)[C@H]2[C@H]1CO`, the z-score in assay [1] is -0.78; in assay [2], -1.66 (inactive); in [3] it was -0.857 (inactive); in [5], -0.508 (inactive); in [6], 0.743 (inactive); in assay [7], -0.0552 (inactive). Also, the z-score is 0.218 (inactive) in assay [8]; -0.301 in assay [9]; 0.131 in assay [13]; -7.37 (inactive) in [14]; -0.782 (inactive) in assay [15]; -0.513 (inactive) in [16]. Also, the composite z-score in assay [4] was -4.48 (inactive); in [10], -0.0118; in assay [11], -0.243 (inactive); in assay [12], 0.374.

For `CC#CCO[Si](C#Cc1ccccc1)(C(C)C)C(C)C`, the z-score in assay [1] is -0.112; in assay [2], -15.6 (active); in assay [3], -0.632 (inactive); in assay [5], 0.219 (inactive); in assay [6], 0.201 (inactive); in assay [7] it was -0.244 (inactive). Moreover, the z-score in assay [8] was -0.032 (inactive); in assay [9] it was -0.67; in [13] it was -0.916; in assay [14], -1.19 (inactive); in assay [15], 0.988 (inactive); in assay [16] it was 0.598 (inactive). Moreover, the composite z-score in assay [4] is 0.108 (inactive); in assay [10] it was -0.127; in assay [11], 0.0308 (inactive); in assay [12] it was -0.654.

In the case of `CC(C)C(CO)N1C(=O)[C@@H]2C3C(=O)OCCC/C=C\[C@H]3OC23C=CCN(Cn2nnc4ccccc42)C(=O)[C@@H]13` (some centres undefined), the z-score was 0.658 in assay [1]; -0.133 (inactive) in assay [2]; 0.184 (inactive) in [3]; 0.233 (inactive) in assay [5]; -0.0374 (inactive) in [6]; 0.246 (inactive) in assay [7]. Moreover, the z-score in assay [8] is 0.118 (inactive); in assay [9], 0.37; in assay [13], 0.596; in assay [14] it was -3.97 (inactive); in assay [15] it was -0.833 (inactive); in assay [16], -0.709 (inactive). Also, the composite z-score in assay [4] is -1.09 (inactive); in assay [10], -0.0367; in assay [11], -0.261 (inactive); in assay [12] it was 0.348.

Regarding `CCOC(=O)C[C@H]1[C@H](OC(=O)c2cc3ccccc3oc2=O)[C@@H](NC(=O)c2ccc3ccccc3n2)c2cc(OCCCO)ccc2N1C(=O)Cc1ccc(OC)cc1`, the z-score in [1] is 1.16; in [2], -0.105 (inactive); in assay [3], -0.76 (inactive); in [5] it was -1 (inactive); in assay [6], 0.796 (inactive); in assay [7] it was 0.662 (inactive). Besides, the z-score was 0.0535 (inactive) in assay [8]; -0.284 in assay [9]; -1.42 in assay [13]; -3.15 (inactive) in assay [14]; 0.458 (inactive) in assay [15]; -0.301 (inactive) in [16]. Further, the composite z-score is -0.543 (inactive) in [4], -0.173 in assay [10], -0.816 (inactive) in assay [11] and 0.71 in [12].

In the case of `Cc1ccc(S[C@]2(C(=O)NCC(F)(F)F)CC(=O)N(Cc3cc(C(F)(F)F)cc(C(F)(F)F)c3)[C@@H]2c2ccc(CO)cc2I)cc1`, the z-score was 1.02 in assay [1]; -3.16 (inactive) in [2]; -1.99 (inactive) in [3]; -0.522 (inactive) in [5]; -0.974 (inactive) in assay [6]; -0.301 (inactive) in assay [7]. In addition, the z-score in [8] is -0.0582 (inactive); in assay [9] it was -2.03; in assay [13], -0.609; in assay [14], -2.68 (inactive); in [15] it was 0.427 (inactive); in assay [16] it was 0.684 (inactive). In addition, the composite z-score in [4] was -0.845 (inactive); in assay [10], -0.325; in assay [11], 1.46 (inactive); in assay [12], 0.981.

In the case of `CC(C)(C)OC(=O)CC[C@@]1(C(=O)NCC(O)CO)N=C(c2ccc(OCCCO)cc2)O[C@@H]1c1ccccc1CN=[N+]=[N-]` (some centres undefined), the z-score is 0.507 in assay [1]; -0.215 (inactive) in [2]; -0.0579 (inactive) in assay [3]; 0.869 (inactive) in assay [5]; -0.181 (inactive) in assay [6]; 0.642 (inactive) in [7]. Also, the z-score in assay [8] was -0.154 (inactive); in assay [9], 0.126; in assay [13] it was -0.711; in assay [14], -5.44 (inactive); in [15] it was 0.436 (inactive); in assay [16], 0.71 (inactive). The composite z-score in assay [4] is 0.345 (inactive); in assay [10] it was 0.153; in assay [11], -0.246 (inactive); in [12] it was 0.57.

In the case of `Cc1ccc(S[C@]2(C(=O)NCC(F)(F)F)CC(=O)N(Cc3cc(C(F)(F)F)cc(C(F)(F)F)c3)[C@@H]2c2ccc(CO)cc2)cc1`, the z-score is -0.686 in assay [1]; 0.438 (inactive) in [2]; -0.266 (inactive) in assay [3]; 0.214 (inactive) in [5]; -0.145 (inactive) in assay [6]; -0.362 (inactive) in assay [7]. The z-score in [8] was -0.615 (inactive); in [9], -0.445; in assay [13], 1.2; in [14], -1.71 (inactive); in assay [15] it was 0.0254 (inactive); in assay [16], 0.474 (inactive). Further, the composite z-score is -13.9 (active) in [4], -0.241 in assay [10], -0.491 (inactive) in [11] and 0.584 in [12].

In the case of `COc1ccc([Si](C)(C)[C@@H]2[C@@H](CCO)O[C@]3(C(=O)N(Cc4ccccc4)c4ccc(NC(=O)[C@H](C)O)cc43)[C@H]2C)cc1`, the z-score in assay [1] was -4.57; in assay [2] it was 2.31 (inactive); in [3], -6.39 (inactive); in assay [5] it was 1.45 (inactive); in assay [6], 5.11 (inactive); in [7] it was 0.912 (inactive). Moreover, the z-score is 0.477 (inactive) in assay [8]; -6.12 in assay [9]; -2.83 in assay [13]; -6.12 (inactive) in [14]; -0.178 (inactive) in [15]; -0.305 (inactive) in [16]. For the same molecule, the composite z-score in assay [4] is -0.347 (inactive); in assay [10], 0.157; in assay [11], 0.816 (inactive); in assay [12], 0.606.

With `C=C(C(=O)CC[C@H](OC(=O)c1ccccc1-c1ccccc1C(=O)O)c1cccc(OCCO)c1)C(C)C`, the z-score in [1] is -0.862; in [2], -0.907 (inactive); in assay [3] it was -0.69 (inactive); in [5] it was 0.804 (inactive); in [6], -0.427 (inactive); in assay [7], -1.08 (inactive). The z-score in [8] is -1.03 (inactive); in assay [9], -0.69; in [13] it was -2.12; in assay [14], -5.93 (inactive); in [15], 0.442 (inactive); in assay [16], -0.51 (inactive). Further, the composite z-score was -0.23 (inactive) in assay [4], 0.0617 in [10], -0.145 (inactive) in assay [11] and 0.232 in [12].
